Measured values from PubChem BioAssay (NCATS).
Inconclusive results are not listed. Values without a mark were called inactive. The source made the active and inactive calls. Calls follow the shape of the dose curve; as a rule, active = well fitted cell-killing curve with a large enough effect; inconclusive = small, poorly fitted or top-dose-only effect, or effect the other way; inactive = no such curve, though single readings can be large or run the other way.

Assay: Quantitative High-Throughput drug screen in 47 multiple myeloma cell lines against the NCATS MIPE library collection: PCM6_Riken cell viability assay (AID 1919870); also: nearly all actives have a fitted effect of over 30% in size
Conditions: CellTiter-Glo ATP, 48 h; series mostly up to 45.8 µM; viability (% of control): at the top concentration
Method in brief: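 500 cells/well per myeloma line exposed to pinned MIPE 4.0 compounds for 48 h at 37 °C, 5% CO2. Viability read as ATP by CellTiter-Glo luminescence, normalised to DMSO-only (100%) and media-only (0%) wells.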
Potency is read from the fitted curve at half-maximal effect.

SMILES	Potency	viability (% of control) [%]
c1ccc(CCCN2CCN(CCOC(c3ccccc3)c3ccccc3)CC2)cc1	26.4 µM (active)	–
C[C@]12CC[C@H]3[C@@H](CCC4=CC(=O)CC[C@@]43C)[C@H]1CC[C@H]2O	–	99.7
CCOC(=O)c1c(C(C#N)=CN)c2ccc(Cl)c(Cl)c2n1C	–	70.5
CC[C@@H](C(N)=O)N1CCCC1=O	–	117
C[C@@H]1CC[C@H]2[C@@H](C)C(=O)O[C@@H]3O[C@@]4(C)CC[C@H]1[C@]32OO4	6.62 µM (active)	–
O=S(=O)(CC1CS1)c1ccc(Oc2ccccc2)cc1 (centres undefined)	23.5 µM (active)	–
CCc1c(C(=O)C(N)=O)c2c(OCC(=O)O)cccc2n1Cc1ccccc1	–	124
C[C@@H]1O[C@@H](O[C@@H]2C=C3CC[C@@H]4[C@@H](CC[C@]5(C)[C@H](c6ccc(=O)oc6)CC[C@@]45O)[C@@]3(C)CC2)[C@H](O)[C@H](O)[C@H]1O	0.0093 µM (active)	–
C[C@@]12OC(=O)[C@]1([C@@H](O)[C@@H]1C=CCCC1)NC(=O)[C@H]2CCCl	0.0105 µM (active)	–
CSCC[C@@H](NC(=O)[C@@H](Cc1ccccc1)NC(=O)CNC(=O)CNC(=O)[C@@H](N)Cc1ccc(O)cc1)C(=O)O	–	116
CC(C)(C)[C@]1(O)C[C@@H]2OC(=O)C[C@@]23C(=O)O[C@@H]2OC(=O)[C@H](O)C213 (some centres undefined)	–	127
CC(=Cc1csc(C)n1)[C@@H]1C[C@H]2O[C@]2(C)CCC[C@H](C)[C@@H](O)[C@@H](C)C(=O)C(C)(C)[C@@H](O)CC(=O)O1	–	82.6
C[C@]12CC[C@@H]3[C@@H](CCC4=CC(=O)CC[C@@H]43)[C@@H]1CC[C@@H]2OC(=O)CCc1ccccc1	–	136
c1ccc2c(CN3CCNCC3)cccc2c1	–	98.7
COc1cc([C@@H]2c3cc4c(cc3[C@@H](O)C3COC(=O)C32)OCO4)cc(OC)c1O (some centres undefined)	0.0469 µM (active)	–
C[C@]12Cc3cn[nH]c3C[C@@H]1CC[C@@H]1[C@H]2CC[C@@]2(C)[C@H]1CC[C@]2(C)O	–	119
CCC(=O)OC1CCC2C3CCC4=CC(=O)CC[C@@]4(C)C3CC[C@]12C (some centres undefined)	–	89.7
CCN(CC)C(=O)c1ccc(C2=CC3(CCNCC3)Oc3cccc(O)c32)cc1	–	133
O=c1cccc2n1CC1CNC[C@H]2C1	20.9 µM (active)	–
COc1ccc(CC2NCCc3cc(OC)c(OC)cc32)cc1OC (centres undefined)	8.33 µM (active)	–
CCCN1CCO[C@@H]2c3cc(O)ccc3OC[C@@H]21	–	111
Oc1ccc2c3c1O[C@H]1c4[nH]c5c(c4C[C@@]4(O)[C@@H](C2)N(CC2CC2)CC[C@]314)C[C@@]1(O)[C@H]2Cc3ccc(O)c4c3[C@@]1(CCN2CC1CC1)[C@H]5O4	–	79.8
C#C[C@]1(O)C=C[C@@H]2[C@@H]3CCC4=CC(=O)CC[C@@H]4[C@H]3CC[C@@]21CC	–	117
CC1=NN=C(c2ccc(N)cc2)c2cc3c(cc2C1)OCO3	–	116
